Assay results published in PubChem BioAssay (EPA / NIEHS).
Records with an inconclusive call do not appear. Where a structure was tested more than once in an assay, its records may differ in their call. Calls of active or inactive are those of the source. How the source made its calls, unless noted: active means hit-call score of the fitted dose curve at least 0.9, where 1 is the maximum; inactive means score below 0.9.

Key:
[1] = target: Estrogen receptor (Homo sapiens) (UniProt P03372); assay: CCTE_Deisenroth_AIME_384WELL_LUC_Active: CCTE's 384-well Estrogen Receptor Transactivation Assay with AIME metabolic competence (ERTA luciferase; metabolism positive), Deisenroth Lab (AID 2284030; active means hit-call score of the fitted dose curve at least 0.9, where 1 is the maximum)
Outline: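 AIME metabolism-positive mode: chemicals 0.002 - 200 uM, 2 h with alginate-bound PB/BNF-induced rat S9 → medium to VM7Luc4E2 ERTA, 24 h → luciferase. Positive fit vs 17beta-estradiol; n=4 typical.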

[2] = CCTE_Deisenroth_AIME_384WELL_CTox_Active: Cytotoxicity Assessment (CTOX) in CCTE's 384-well Estrogen Receptor Transactivation Assay with AIME metabolic competence (metabolism positive), Deisenroth Lab (AID 2284037; active means hit-call score of the fitted dose curve at least 0.9, where 1 is the maximum;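 further: chemicals first conditioned 2 h by alginate-bound induced rat liver S9 before cells; activity means signal loss indicating cell death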)
Outline: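 VM7Luc4E2 breast cells received medium pre-incubated 2 h with chemical over alginate microspheres holding induced male Sprague Dawley rat liver S9; viability read 24 h later by protease-substrate fluorescence. Loss of signal, bidirectional fit, 0.002–200 uM.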

[3] = CCTE_Shafer_MEA_acute_per_network_burst_spike_number_mean: CCTE's Neural Acute Assay for Average Number of Spikes in a Network Burst, Shafer Lab (AID 2284019);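 on AC50: curve fitted for loss of signal so actives reduce spikes per network burst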
Outline: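 Primary rat cortical neurons on 16-electrode MEA wells, DIV 13 or 15, 37 C; 40-min baseline then 40-min recording with compound (0.03-40 uM). Spikes per network burst (total spikes/number of bursts) expressed as percent change from baseline, DMSO reference.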

[4] = CCTE_Shafer_MEA_acute_per_network_burst_electrodes_number_mean: CCTE's Neural Acute Assay for Mean Number of Electrodes in a Network Burst, Shafer Lab (AID 2284021);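 further: curves fitted for decreases only so hits reduce electrodes per burst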
Outline: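 Primary rat cortical networks, mwMEA, 37 C. 20 min stabilization, 40 min baseline, compound 0.03-40 uM, 40 min re-record. Wells need >=10 active electrodes; percent change per well, negative fitting direction.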

[5] = CCTE_Shafer_MEA_acute_network_burst_percentage: CCTE's Neural Acute Assay for Percentage of Network Bursts, Shafer Lab (AID 2284022);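 further: curves fitted for loss so actives lower network burst percentage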
Outline: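 Readout is the fraction of spikes falling in network bursts, expressed as per-well percent change from a 40-min pre-exposure baseline. Primary rat cortical neurons on MEA were exposed to 0.03-40 uM compound on DIV 13 or 15 and recorded for 40 min at 37 C.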

[6] = CCTE_Shafer_MEA_acute_cross_correlation_area: CCTE's Neural Acute Assay for Area of Cross Correlation, Shafer Lab (AID 2284024);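 further: rat primary cortical neuron networks on 48-well MEA at DIV 13 or 15 with 40 min exposure; area under pooled inter-electrode spike cross-correlation near zero lag as percent change from own baseline; curves fitted for loss of cross-correlation area so actives lower synchrony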
Outline: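 Plates equilibrated 20 min at 37 C, then 40 min baseline was recorded, compound was added (0.03-40 uM), and a further 40 min was recorded. Wells needed ≥10 active electrodes (≥5 spikes/min) on exposure day.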

[7] = CCTE_Shafer_MEA_acute_cross_correlation_HWHM: CCTE's Neural Acute Assay for Cross Correlation at Half Width at Half Maximum, Shafer Lab (AID 2284026);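 further: percent change per well from pre-dose baseline in spike cross-correlogram half width; hits are a decrease in cross-correlogram half width relative to DMSO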;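 on outcome: spontaneous network firing of rat primary cortical neurons on multiwell microelectrode arrays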
Outline: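 Rat cortical neuron cultures on microelectrode arrays were equilibrated 20 min at 37 C, recorded 40 min at baseline, then 40 min after compound addition (0.03-40 uM, ≥3 wells). Spikes were detected at 8x rms noise after 300-5000 Hz band-pass filtering.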

[8] = CCTE_Shafer_MEA_acute_synchrony_index: CCTE's Neural Acute Assay for Synchrony, Shafer Lab (AID 2284027);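 further: network synchrony index of spontaneous spiking in primary rat cortical neurons on MEAs; fitted for loss of signal so actives lower synchrony relative to DMSO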
Outline: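 Spontaneous firing of mature rat cortical networks is captured extracellularly on microelectrode arrays at 37 C, with wells needing ≥10 active electrodes. Each compound (0.03-40 uM) is judged by the change in synchrony index from baseline over 40 min.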

[9] = CCTE_Shafer_MEA_dev_firing_rate_mean: CCTE's Neural Network Formation Assay for Mean Firing Rate, Shafer Lab (AID 2284031);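 further: AUC of well mean spike rate recorded on DIV 5 7 9 and 12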;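 on AC50: curve fitted for loss of firing so AC50 reflects decreased mean firing rate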
Outline: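 Developing rat cortical networks on MEA plates undergo 12-day compound exposure. Firing frequency, averaged across active electrodes, is integrated as area under the curve over four recording days, referenced to DMSO.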

[10] = CCTE_Shafer_MEA_dev_per_burst_spike_percent: CCTE's Neural Network Formation Assay for Percent of Spikes in a Burst, Shafer Lab (AID 2284032);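 on AC50: fitted as a decrease in burst spike percentage below DMSO baseline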
Outline: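 Rat primary cortical neurons on 16-electrode MEA wells, dosed from plating day 0 for 12 days with renewal on DIV 5 and 9; spikes-in-bursts percentage averaged over bursting electrodes, collapsed as AUC across days 5, 7, 9, 12; loss direction versus DMSO.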

Sequence of Estrogen receptor (Homo sapiens) (P03372 whole entry, looked up): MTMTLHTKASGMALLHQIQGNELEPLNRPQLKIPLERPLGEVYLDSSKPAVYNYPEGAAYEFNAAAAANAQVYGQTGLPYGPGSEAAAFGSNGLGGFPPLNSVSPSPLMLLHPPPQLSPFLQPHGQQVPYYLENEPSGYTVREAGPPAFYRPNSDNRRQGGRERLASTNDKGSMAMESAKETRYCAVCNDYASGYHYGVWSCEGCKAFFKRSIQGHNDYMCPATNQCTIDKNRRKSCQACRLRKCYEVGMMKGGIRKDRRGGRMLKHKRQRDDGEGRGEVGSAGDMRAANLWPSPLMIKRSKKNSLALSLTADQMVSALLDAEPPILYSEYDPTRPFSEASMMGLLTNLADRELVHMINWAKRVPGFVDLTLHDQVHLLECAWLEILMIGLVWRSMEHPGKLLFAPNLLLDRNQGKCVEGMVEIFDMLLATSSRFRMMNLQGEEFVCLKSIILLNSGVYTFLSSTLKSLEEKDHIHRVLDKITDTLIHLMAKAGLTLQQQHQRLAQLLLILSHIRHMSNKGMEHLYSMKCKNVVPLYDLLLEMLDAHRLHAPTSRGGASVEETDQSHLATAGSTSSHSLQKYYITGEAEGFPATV

CCOC(=O)c1ccccc1C(=O)OCC
outcome [1]: inactive | outcome [2]: inactive

CCN(CC)c1ccccc1
outcome [1]: inactive | outcome [2]: inactive

COP(=O)(CCC(=O)NCO)OC
outcome [3]: inactive | outcome [4]: inactive | outcome [5]: inactive | outcome [6]: inactive | outcome [7]: inactive | outcome [8]: inactive

CC(Cl)(Cl)C(=O)O
outcome [3]: inactive | outcome [4]: inactive | outcome [5]: inactive | outcome [6]: inactive | outcome [7]: inactive | outcome [8]: inactive | outcome [1]: inactive

c1ccc2c(c1)Nc1ccccc1S2
outcome [3]: inactive | AC50 [4]: 7.45 µM (active) | AC50 [5]: 20 µM (active) | outcome [6]: inactive | AC50 [7]: 36.9 µM (active) | AC50 [8]: 20 µM (active) | AC50 [1]: 41.3 µM (active) | outcome [2]: inactive

Cc1cccc(N)c1
outcome [1]: inactive

CCOP(=S)(Oc1ccc([N+](=O)[O-])cc1)c1ccccc1 (stereo unspecified)
outcome [3]: inactive | outcome [4]: inactive | outcome [5]: inactive | outcome [6]: inactive | outcome [7]: inactive | outcome [8]: inactive | AC50 [1]: 19.6 µM (active)

CCC1(c2ccccc2)C(=O)N=C(O)NC1=O (stereo unspecified)
outcome [3]: inactive | outcome [4]: inactive | outcome [5]: inactive | outcome [6]: inactive | outcome [7]: inactive | outcome [8]: inactive | outcome [9]: inactive | outcome [10]: inactive

[N-]=[N+]=[N-]
outcome [3]: inactive | outcome [4]: inactive | outcome [5]: inactive | outcome [6]: inactive | outcome [7]: inactive | outcome [8]: inactive | outcome [1]: inactive

COCCOCCO
outcome [3]: inactive | outcome [4]: inactive | outcome [5]: inactive | outcome [6]: inactive | outcome [7]: inactive | outcome [8]: inactive | outcome [1]: inactive

c1ccc(OP(Oc2ccccc2)Oc2ccccc2)cc1
AC50 [1]: 76.8 µM (active) | outcome [9]: inactive | outcome [10]: inactive | outcome [2]: inactive

O=c1ssc(Cl)c1Cl
outcome [1]: inactive

O=C(O)C1C(C(=O)O)C2(Cl)C(Cl)=C(Cl)C1(Cl)C2(Cl)Cl (stereo unspecified)
outcome [3]: inactive | outcome [4]: inactive | outcome [5]: inactive | outcome [6]: inactive | outcome [7]: inactive | outcome [8]: inactive | outcome [9]: inactive | outcome [10]: inactive

O=C(O)CF
outcome [1]: inactive

ClC(Cl)(Cl)c1ccccc1
outcome [3]: inactive | outcome [4]: inactive | outcome [5]: inactive | outcome [6]: inactive | outcome [7]: inactive | outcome [8]: inactive

Nc1ccc2ccccc2c1
outcome [3]: inactive | outcome [4]: inactive | outcome [5]: inactive | outcome [6]: inactive | outcome [7]: inactive | outcome [8]: inactive | AC50 [1]: 13.8 µM (active) | outcome [2]: inactive

CCC(C)(C)c1ccc(O)cc1
outcome [3]: inactive | outcome [5]: inactive | outcome [6]: inactive | AC50 [7]: 9.35 µM (active) | AC50 [8]: 8.24 µM (active) | AC50 [1]: 7.31 µM (active)

CCOS(=O)(=O)OCC
outcome [1]: inactive

CCCN(CCC)c1c([N+](=O)[O-])cc(C(C)C)cc1[N+](=O)[O-]
AC50 [1]: 13.3 µM (active)

CC(C)(C)c1ccccc1OP(=O)(Oc1ccccc1)Oc1ccccc1
outcome [3]: inactive | AC50 [4]: 5 µM (active) | AC50 [5]: 7.61 µM (active) | outcome [6]: inactive | AC50 [7]: 8.14 µM (active) | AC50 [8]: 6.97 µM (active) | outcome [9]: inactive | AC50 [10]: 26.2 µM (active) | outcome [10]: inactive

ClC1=C(Cl)C2(Cl)C3C(Cl)C(Cl)CC3C1(Cl)C2(Cl)Cl (stereo unspecified)
AC50 [3]: 0.309 µM (active) | outcome [4]: inactive | AC50 [5]: 33.8 µM (active) | outcome [6]: inactive | AC50 [7]: 4.29 µM (active) | AC50 [8]: 0.283 µM (active) | AC50 [9]: 4.35 µM (active) | AC50 [10]: 6.7 µM (active)

c1nc[nH]n1
outcome [1]: inactive

COC(N)=O
outcome [1]: inactive

CCOc1ccc(C(C)(C)COCc2cccc(Oc3ccccc3)c2)cc1
outcome [3]: inactive | outcome [4]: inactive | AC50 [5]: 23.8 µM (active) | outcome [6]: inactive | outcome [7]: inactive | AC50 [8]: 28.1 µM (active) | AC50 [9]: 5.99 µM (active) | AC50 [10]: 10 µM (active)

Cc1ccc(N)cc1N
outcome [3]: inactive | outcome [4]: inactive | outcome [5]: inactive | outcome [6]: inactive | outcome [7]: inactive | outcome [8]: inactive

CCCCN(CCCC)N=O
outcome [1]: inactive | outcome [2]: inactive

CCCCC(CC)COP(=O)(Oc1ccccc1)Oc1ccccc1 (stereo unspecified)
outcome [3]: inactive | outcome [4]: inactive | outcome [5]: inactive | outcome [6]: inactive | AC50 [7]: 10.3 µM (active) | AC50 [8]: 22.1 µM (active) | AC50 [1]: 34.1 µM (active) | outcome [9]: inactive | outcome [10]: inactive | outcome [2]: inactive

CCCCN(CC)C(=O)SCCC
outcome [1]: inactive | outcome [2]: inactive

CCCCN(CCCC)SN(C)C(=O)Oc1cccc2c1OC(C)(C)C2
outcome [1]: inactive | outcome [2]: inactive

OCC(F)(F)OC(F)(F)C(F)(F)OC(F)(F)CO
outcome [9]: inactive | outcome [10]: inactive

CCCCc1ccc(O)cc1
AC50 [1]: 26.1 µM (active) | AC50 [2]: 158 µM (active)

CCOP(=S)(OCC)SCSCC
outcome [9]: inactive | AC50 [10]: 74.7 µM (active) | outcome [10]: inactive

O=[N+]([O-])c1ccccc1
outcome [1]: inactive | outcome [2]: inactive

O=P(Oc1ccccc1)(Oc1ccccc1)Oc1ccccc1
outcome [9]: inactive | outcome [10]: inactive

C=CC(=O)OCC(F)(F)C(F)F
outcome [9]: inactive | AC50 [10]: 5.66 µM (active)

Nc1cc2c3c(c1)C(c1ccccc1)=N[C@@H](NC(=O)c1cccnc1)C(=O)N3CC2
outcome [1]: inactive | outcome [2]: inactive

OCC(F)(F)OC(F)(F)C(F)(F)OC(F)(F)C(F)(F)OC(F)(F)F
outcome [9]: inactive | outcome [10]: inactive

CCCCOCC1CO1 (stereo unspecified)
AC50 [1]: 77.3 µM (active) | outcome [2]: inactive

O=C(O)C(F)(F)C(F)(F)C(=O)O
outcome [9]: inactive | outcome [10]: inactive
